Laboratory results taken from paper PMC7826789 (International Journal of Molecular Sciences, 2021).

How the values were obtained:
Settings in all cases: Compound Concentration (nM):1000
INSRR = test system: INSRR
INSR = test system: INSR
IRAK1 = test system: IRAK1
IRAK3 = test system: IRAK3
IRAK4 = test system: IRAK4
ITK = test system: ITK
[1] = test system: JAK1(JH1domain-catalytic)
[2] = test system: JAK1(JH2domain-pseudokinase)
[3] = test system: JAK2(JH1domain-catalytic)
[4] = test system: JAK3(JH1domain-catalytic)
JNK1 = test system: T1, JNK1
T1 construct: gene MAPK8

JNK2 = test system: T2, JNK2
T2 construct: gene MAPK9

JNK3 = test system: T3, JNK3
T3 construct: gene MAPK10

KIT(A829P) = test system: KIT(A829P)
KIT(D816H) = test system: KIT(D816H)
KIT(D816V) = test system: KIT(D816V)
KIT(L576P) = test system: KIT(L576P)
KIT(V559D) = test system: KIT(V559D)
KIT(V559D,T670I) = test system: KIT(V559D,T670I)
KIT(V559D,V654A) = test system: KIT(V559D,V654A)
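Also: KINOMEscan scanMAX binding as percent activity remaining versus control; lower means stronger binding.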

Compound | Percent Control (INSRR) [%] | Percent Control (INSR) [%] | Percent Control (IRAK1) [%] | Percent Control (IRAK3) [%] | Percent Control (IRAK4) [%] | Percent Control (ITK) [%] | Percent Control [1] [%] | Percent Control [2] [%] | Percent Control [3] [%] | Percent Control [4] [%] | Percent Control (JNK1) [%] | Percent Control (JNK2) [%] | Percent Control (JNK3) [%] | Percent Control (KIT(A829P)) [%] | Percent Control (KIT(D816H)) [%] | Percent Control (KIT(D816V)) [%] | Percent Control (KIT(L576P)) [%] | Percent Control (KIT(V559D)) [%] | Percent Control (KIT(V559D,T670I)) [%] | Percent Control (KIT(V559D,V654A)) [%]
COc1cc(C=NNc2ncnc3c2cnn3-c2ccccc2)ccc1O [GW513184X] | 100 | 100 | 43 | 28 | 72 | 100 | 100 | 84 | 72 | 81 | 99 | 94 | 82 | 100 | 84 | 40 | 17 | 35 | 65 | 74
COc1cccc(-n2ncc3c(N/N=C/c4ccncc4)ncnc32)c1 [GW784752X] | 100 | 100 | 37 | 0 | 99 | 100 | 100 | 96 | 66 | 83 | 99 | 83 | 96 | 100 | 46 | 100 | 84 | 89 | 38 | 100
COc1ccc(COc2ccc(Cc3cnc(N)nc3N)cc2OC)cc1 [GW632580X] | 100 | 69 | 99 | 100 | 95 | 89 | 100 | 89 | 92 | 77 | 85 | 93 | 94 | 100 | 68 | 96 | 93 | 96 | 100 | 100
COc1ccccc1-c1cc(/C=C2\C(=O)Nc3ncc(Br)cc32)cc(Br)c1O [GW442130X] | 100 | 87 | 74 | 100 | 85 | 100 | 100 | 100 | 82 | 55 | 52 | 43 | 30 | 100 | 100 | 100 | 76 | 65 | 100 | 62
O=C1Nc2ccc(C(=O)c3ccco3)cc2C1=Cc1cc(Cl)c(O)c(Cl)c1 [GW406108X] | 100 | 91 | 86 | 100 | 64 | 100 | 100 | 7.3 | 47 | 2.1 | 64 | 70 | 64 | 83 | 69 | 81 | 38 | 52 | 78 | 100
O=C(Nc1n[nH]c2nc(-c3ccc(O)cc3)c(Br)cc12)C1CC1 [SB-725317] | 100 | 100 | 56 | 100 | 89 | 100 | 60 | 63 | 24 | 6.9 | 35 | 85 | 80 | 100 | 100 | 94 | 56 | 71 | 100 | 96
COc1cc(/C=N/Nc2ncnc3[nH]ncc23)ccc1O [GW578748X] | 100 | 94 | 31 | 100 | 61 | 100 | 100 | 0.6 | 47 | 47 | 40 | 49 | 37 | 36 | 26 | 22 | 51 | 44 | 100 | 52
CCS(=O)(=O)c1ccc(OC)c(Nc2ncc(-c3cccc(F)c3)o2)c1 [GW621970X] | 100 | 100 | 48 | 100 | 61 | 100 | 100 | 98 | 100 | 75 | 69 | 92 | 94 | 63 | 51 | 39 | 3 | 4.8 | 35 | 90
COc1cc(N2CCN(C(C)C)CC2)ccc1Nc1nc(Nc2ccc(F)cc2C(=O)NC[C@@H](O)CO)c2cc[nH]c2n1 [GSK1392956A] | 1.4 | 1.1 | 90 | 86 | 89 | 100 | 94 | 89 | 100 | 88 | 0 | 0.1 | 0.1 | 88 | 57 | 100 | 100 | 100 | 96 | 98
CN1CCN(C(=O)c2ccc(NC(=O)Nc3ccc(N(C)c4ccnc(Nc5ccc(CS(C)(=O)=O)cc5)n4)cc3)cc2)CC1.Cl [GW830263A] | 100 | 61 | 58 | 0.1 | 52 | 98 | 76 | 13 | 4.7 | 5.4 | 5.5 | 19 | 8.6 | 0 | 27 | 23 | 0 | 0 | 0.1 | 9.1
CCS(=O)(=O)c1ccc(OC)c(Nc2ncc(-c3cccc(OC)c3)o2)c1 [GW580509X] | 100 | 95 | 90 | 100 | 100 | 100 | 100 | 97 | 94 | 62 | 76 | 89 | 95 | 83 | 52 | 42 | 0 | 2.3 | 66 | 79
CN(C)CCNC(=O)Nc1ccc(N(C)c2ccnc(Nc3ccc(CS(C)(=O)=O)cc3)n2)cc1.Cl [GW830900A] | 99 | 75 | 59 | 31 | 80 | 83 | 100 | 33 | 30 | 40 | 43 | 65 | 55 | 31 | 45 | 52 | 0 | 0 | 14 | 72
Nc1ncnc2occ(-c3ccc(NC(=O)Nc4cc(C(F)(F)F)ccc4F)cc3)c12 [GW770249X] | 100 | 90 | 95 | 100 | 100 | 100 | 79 | 80 | 62 | 100 | 99 | 9.2 | 100 | 7.5 | 32 | 14 | 0 | 0 | 0.5 | 7.5
COc1ccc2c(-c3ccnc(Nc4cccc(OC(F)(F)F)c4)n3)cnn2n1 [GW810372X] | 100 | 90 | 19 | 80 | 100 | 100 | 100 | 7.5 | 62 | 65 | 22 | 60 | 41 | 83 | 77 | 87 | 88 | 88 | 86 | 100
NS(=O)(=O)c1ccc(N/N=C2\C(=O)Nc3ccc(-c4cnco4)cc32)cc1 [GW276655] | 83 | 73 | 79 | 100 | 90 | 93 | 100 | 31 | 54 | 16 | 87 | 83 | 83 | 79 | 69 | 100 | 55 | 58 | 100 | 100
CCc1ccc(Oc2nccc(-c3c(-c4ccc(F)cc4)ncn3C3CCNCC3)n2)cc1 [SB-242719] | 100 | 77 | 95 | 95 | 88 | 100 | 95 | 100 | 90 | 100 | 65 | 15 | 17 | 94 | 73 | 100 | 85 | 95 | 94 | 74
CN(C)c1cc2c(Nc3ccc4c(cnn4Cc4ccccc4)c3)ncnc2cn1 [GW282974X] | 100 | 63 | 100 | 100 | 100 | 87 | 100 | 92 | 100 | 99 | 87 | 92 | 82 | 70 | 62 | 90 | 100 | 100 | 96 | 100
NS(=O)(=O)c1ccc(N/N=C2\C(=O)Nc3ccc(Cl)cc32)cc1 [GW280670X] | 100 | 100 | 100 | 100 | 100 | 100 | 100 | 80 | 100 | 100 | 84 | 100 | 100 | 100 | 100 | 100 | 67 | 81 | 100 | 58
C[C@@H](Oc1cc(-n2cnc3ccc(OC4CCN(C)CC4)cc32)sc1C(N)=O)c1ccccc1Cl [GSK579289A] | 90 | 64 | 73 | 83 | 94 | 77 | 100 | 75 | 75 | 7.2 | 82 | 98 | 96 | 49 | 1.7 | 48 | 31 | 30 | 41 | 95
CC(C)COC(=O)c1ccc2c(c1)/C(=C/Nc1ccc(S(N)(=O)=O)cc1)C(=O)N2 [GW416981X] | 100 | 100 | 50 | 100 | 100 | 100 | 100 | 56 | 63 | 14 | 44 | 65 | 71 | 53 | 20 | 22 | 57 | 100 | 100 | 100
